Source: PubChem (National Center for Advancing Translational Sciences (NCATS))
TSHR ag: agonists of human thyroid stimulating hormone receptor | P16473 | HEK293-CNG-TSHR cells (CNG channel as cAMP sensor), membrane potential dye, cAMP | Potency, µM (titrated, usually from 57.1 µM), most hits filed as activators | actives 0.48% (n = 73,000) | AID 926; active = well fitted activation curve with a large enough effect in the main read-out, with a control signal flat, not every such curve was filed as active; inconclusive = small, poorly fitted or top-dose-only effect, or a change in a side signal; inactive = no such curve, though single readings can be large or run the other way; reference of the percent scale not stated here;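 also: the control signal comes from parental cells without the receptor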
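cAMP rise detected as CNG-channel membrane depolarization by fluorescent dye (emission 590 nm), 30 min after compound, following 60 min dye loading containing 100 uM RO 20-1724 at room temperature. Cells: TSHR/CNG HEK 293, with parental CNG HEK 293 as control.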
HEK293 cAMP cs: raises cAMP in parental HEK293 cells, TSHR agonist counter-screen; parental HEK293 CNG cAMP sensor, membrane potential fluorescence; Potency, µM (series often up to 57.1 µM), hits mostly activators; actives 2.5% (n = 73,000); AID 938; also: nearly all actives have a fitted effect of over 55% in size
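Parental HEK 293 cells stably expressing a modified CNG channel (no TSHR) report cAMP rise as membrane depolarization. Membrane potential dye with 100 uM RO 20-1724 was loaded for 60 min at room temperature, then compound added for 30 min; fluorescence read at 590 nm.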
Caspase-1 inhib: blocks human caspase-1 allosterically or competitively; Caspase-1 enzyme, Ac-WEHD-AFC fluorogenic rate; actives 0.03% (n = 75,000); Potency, µM (doses to about 57.5 µM), actives largely listed as inhibitors
Casp7 inh: allosteric or competitive inhibitors of human caspase-7; P55210; recombinant caspase-7, Ac-DEVD-AFC fluorescence rate; Potency, µM (titrated, usually from 57.5 µM), most hits filed as inhibitors; actives 0.02% (n = 75,000); active = well fitted inhibition curve with a large enough effect in the main read-out, with a control signal flat, not every such curve was filed as active; inconclusive = small, poorly fitted or top-dose-only effect, or a change in a side signal
parental cAMP: counter-screen for TSH receptor agonists: cAMP in parental HEK293 cells. shares compounds with TSHR ag. parental HEK293 CNG biosensor, cAMP membrane potential fluorescence. activity change, negative = inhibition, % at 32.9 µM. 150 tested, under 10 active
Hits are given with their value; – = inactive; ? = inconclusive; · = not tested or not shown; [ ] = remark or other dose. Sampled rows, rich in hits. Any-hit rate of the full collection: about 2.6%. Unless noted, calls follow the shape of the dose curve; as a rule, active = well fitted curve in the direction sought with a large enough effect; inconclusive = small, poorly fitted or top-dose-only effect, or another doubt; inactive = no such curve, though single readings can be large; an effect the other way counts as inactive or inconclusive.

SMILES | TSHR ag | HEK293 cAMP cs | Caspase-1 inhib | Casp7 inh | parental cAMP
CCOc1cc(C(=O)N2CCN(c3ccccc3)CC2)cc(OCC)c1OCC | ? | ? | – | – | ·
Cc1ccc2nc(SCC(=O)O)nc(C)c2c1 | – | – | – | – | –
CC(C)C(=O)Nc1ccc(N2CCN(S(C)(=O)=O)CC2)cc1 | –[11.4 µM] | – | – | – | ·
O=C(CN(Cc1ccc(F)cc1)S(=O)(=O)c1ccccc1)N1CCCCC1 | 25µM | – | – | – | –
Cc1c(Cl)c(S(N)(=O)=O)cc2c1=NC=NS=2(=O)O | –[11.4 µM] | –[11.4 µM] | –[11.5 µM] | –[11.5 µM] | ·
CC1=C(C(=O)Nc2ccccc2)C(c2ccco2)C(C#N)=C(SCc2ccccc2)N1 (stereo not given) | · | – | – | – | ·
Cn1c(=O)c(-c2cccs2)nc2cnc(N3CCOCC3)nc21 | – | – | · | ? | ·
Cc1occc1-c1nnc(SCC(=O)Nc2ccccc2)n1C(C)c1ccccc1 (stereo not given) | 7.9µM | – | – | – | –
CC(=O)N1CCCc2cc(S(=O)(=O)N(C)CCC#N)ccc21 | – | – | – | – | ·
Cn1cccc1Cc1nnc(SCC(N)=O)n1CCc1ccccc1 | – | – | – | – | –
C=C(C)C1CC=C(C)C(OC(C)=O)C1 (stereo not given) | ? | – | – | – | ·
COc1cc2c(N3CCOCC3)cc(O)c(CC(=O)Nc3ccccc3)c2cc1OC | 32µM | – | – | – | –
Cc1ccc(C(C(=O)NCc2ccco2)N(C(=O)Cn2nnc3ccccc32)c2ccccc2)o1 (stereo not given) | – | – | – | – | ·
O=C1c2ccccc2C(=O)N1Cc1nc(-c2ccccc2)no1 | – | – | – | – | –
NC1=NCCN1CC(=O)O | · | · | – | – | ·
N=c1c(C(=O)NCc2ccc(F)cc2)cc2c(=O)n3ccccc3nc2n1Cc1ccco1 | – | – | · | ? | –
COc1ccc(C2C3=C(CC(c4ccco4)CC3=O)Nc3ccccc3N2C(C)=O)cc1 (stereo not given) | – | – | – | – | ·
CN(C)C=Nc1ncc2c3ccccc3n(CCN(C)C)c2c1C#N | – | – | – | – | ·
C=C[C@@]1(C)C=C2CC[C@@H]3[C@](C)(CCC[C@@]3(C)C(=O)O)[C@H]2CC1 | – | – | · | · | ·
Cc1ccccc1-c1nc(N(C)C)c2ccccc2n1 | ? | ? | – | – | ·
Cc1cc(C)nc(N(C#N)CC(=O)N2CCC(C(N)=O)CC2)n1 | · | – | – | – | –
O=C1CC(c2ccco2)CC2=C1C(c1ccccc1)n1nc(C(F)(F)F)nc1N2 (stereo not given) | 0.63µM | – | – | – | –
O=C(CSc1nnc(COc2ccccc2)n1-c1ccccc1)c1cccs1 | · | – | – | – | ·
COc1ccc(C(=O)N2CCC[C@@]3(CCN(C(=O)Nc4ccccc4)C3)C2)cc1 | ? | ? | – | – | ·
CC1=C2C(O)C(=O)OC3CC4C(C)(C)C(=O)C=C[C@]4(C)C(CC1)[C@@]23C (stereo not given in full) | · | · | – | – | ·
SMILES | TSHR ag | HEK293 cAMP cs | Caspase-1 inhib | Casp7 inh | parental cAMP
COc1cccc(C2CC(c3ccccc3OC)n3nc(N)nc3N2)c1 (stereo not given) | – | – | – | – | –
Cc1ccc(C(C)C)c(OCC(=O)Nc2ccc(N3CCN(S(C)(=O)=O)CC3)cc2)c1 | – | – | – | – | –
COc1ccc(-c2cc(C(F)F)nn2-c2ccc(S(N)(=O)=O)cc2)cc1F | · | · | – | – | ·
O=C(CN(CCc1ccccc1)C(=O)CN1C(=O)COc2ccccc21)NCc1ccco1 | – | – | – | – | ·
c1ccc(-n2cnc3cc(NCc4ccncc4)ccc32)cc1 | – | – | – | – | –
CCOC(=O)CCc1c(C)nc2c(c(C)nn2C(C)(C)C)c1C | 25µM | – | – | – | –
Cc1ccccc1-c1nc(CN2CCC(C(=O)N3CCN(c4ccccn4)CC3)CC2)c(C)o1 | – | – | – | – | –
CCOc1cc(C(=O)N(C)c2ccccc2)cc(OCC)c1OCC | 25µM | – | – | – | –
C[C@@H](N1CCOCC1)[C@@](O)(c1ccccc1)c1ccccn1 | –[11.4 µM] | –[11.4 µM] | –[11.5 µM] | –[11.5 µM] | ·
CCc1ccccc1NC1=NCC(=O)N1Cc1ccc(OC)cc1 | 7.9µM | – | – | – | –
CCCS(=O)(=O)N1CCN(C(=O)c2ccc(-c3ccccc3)cc2)CC1 | · | –[11.4 µM] | – | – | –
Brc1ccc(Oc2nnnn2-c2ccccc2)cc1 | 25µM | – | – | – | –
CC(=O)N1CCCc2cc(S(=O)(=O)N(CC(C)C)CC(C)C)ccc21 | 13µM | – | – | – | –
COc1cc(/C=N/n2c(SC)nnc(C(C)(C)C)c2=O)ccc1O | – | – | – | – | –
CCOC(=O)c1ccc(NC(=O)c2ccc(CN3CCOCC3)cc2)cc1 | · | – | – | – | –
C=CCn1c(NCc2ccc3c(c2)OCO3)nc2ccccc21 | – | – | – | – | –
O=C(Cc1cccs1)NCc1ccco1 | – | – | – | – | ·
COc1ccc(CNC(=O)c2cc(-c3cccc(OC)c3)on2)cc1 | – | – | – | – | ·
CN(Cc1ccco1)C(=O)Cn1c(=O)oc2cc(S(=O)(=O)NCc3ccccc3)ccc21 | 25µM | – | – | – | –
Cc1ccc(N(C(=O)Cn2nnc3ccccc32)C(C(=O)NCc2ccco2)c2ccc(C)o2)cc1 (stereo not given) | ? | ? | – | – | ·
Cc1cnc(NC(=O)c2ccc3c(c2)C(=O)N(Cc2ccco2)C3=O)s1 | – | – | – | – | –
COCCn1c(=O)c(C)nc2cnc(N3CCNCC3)nc21 | – | – | ? | ? | ·
N[C@@]1(C(=O)O)CCC[C@@H]1C(=O)O | –[11.4 µM] | –[11.4 µM] | –[11.5 µM] | –[11.5 µM] | ·
Cc1cc(SCNC(=O)c2ccccc2)ncn1 | – | – | – | – | –
Cc1cc(C)nc(SCNC(=O)c2ccc(F)cc2)n1 | – | – | – | – | ·
SMILES | TSHR ag | HEK293 cAMP cs | Caspase-1 inhib | Casp7 inh | parental cAMP
O=C1C2C3CCCC3=C3CCCC3C2C(=O)N1c1ccc(Cl)cc1 (stereo not given) | 3.2µM | – | ? | – | –
Cc1ccc(C(=O)N2CCN(c3cccc(Cl)c3)CC2)cc1C | · | – | – | – | ·
Cc1onc(-c2ccccc2)c1C(=O)N1CCCSC1=Nc1ccccc1 | ? | ? | – | – | –
Cc1onc(-c2ccccc2Cl)c1C(=O)Nc1ccc(-n2nncc2-c2ccco2)cc1 | 6.3µM | – | – | – | –
COC(=O)C1=C(C)NC(=O)NC1c1cn(-c2ccccc2)nc1-c1cccs1 (stereo not given) | 25µM | – | – | – | –
CC(NC(=O)c1ccccc1)(C(=O)O)C(=O)O | –[11.4 µM] | –[11.4 µM] | –[11.5 µM] | –[11.5 µM] | ·
Cc1ccc(S(=O)(=O)N(CC(=O)N2CCC(C(N)=O)CC2)Cc2ccc(F)cc2)cc1 | – | – | – | – | ·
COC(=O)c1cc(C(=O)OC)cc(N2C(=O)CC(Sc3nc(C)cc(C)n3)C2=O)c1 (stereo not given) | 25µM | – | – | – | –
